In ChEMBL document CHEMBL2218924, “A broad activity screen in support of a chemogenomic map for kinase signalling research and drug discovery” (Biochem J, 2013):

Target: Calcium/calmodulin-dependent protein kinase type II subunit beta (Homo sapiens) (UniProt Q13554)
Conditions: at 1 µM

Calcium/calmodulin-dependent protein kinase type II subunit beta (Homo sapiens), sequence (Q13554 whole entry): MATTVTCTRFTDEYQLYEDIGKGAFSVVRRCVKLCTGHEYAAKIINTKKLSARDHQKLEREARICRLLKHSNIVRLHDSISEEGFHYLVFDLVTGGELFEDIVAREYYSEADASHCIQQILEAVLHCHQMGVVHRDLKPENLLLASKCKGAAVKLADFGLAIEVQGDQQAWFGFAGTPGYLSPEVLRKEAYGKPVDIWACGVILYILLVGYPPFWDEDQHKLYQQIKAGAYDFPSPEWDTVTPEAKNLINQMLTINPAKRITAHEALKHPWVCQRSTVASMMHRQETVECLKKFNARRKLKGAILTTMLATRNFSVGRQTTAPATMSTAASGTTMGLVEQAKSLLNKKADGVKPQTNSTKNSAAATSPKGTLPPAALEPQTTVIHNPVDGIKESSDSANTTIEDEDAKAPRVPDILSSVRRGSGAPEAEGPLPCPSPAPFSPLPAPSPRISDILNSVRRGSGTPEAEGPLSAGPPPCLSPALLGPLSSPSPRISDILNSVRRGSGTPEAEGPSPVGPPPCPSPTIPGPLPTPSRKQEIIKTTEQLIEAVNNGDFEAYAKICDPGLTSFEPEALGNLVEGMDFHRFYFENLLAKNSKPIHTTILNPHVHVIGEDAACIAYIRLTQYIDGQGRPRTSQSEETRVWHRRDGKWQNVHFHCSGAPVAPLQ

| Compound | residual activity [%] |
| --- | --- |
| O=C1NC(=O)c2c1c1c3ccccc3[nH]c1c1[nH]c3cc(Br)ccc3c21 | 92 |
| NC(=O)c1ccc2[nH]c(-c3ccc(Oc4ccc(Cl)cc4)cc3)nc2c1 | 87 |
| Cc1cncc2cccc(S(=O)(=O)N3CCCN(C(=O)CN)C[C@H]3C)c12 | 76 |
| CCN(CC)CCCCN1c2ccccc2Oc2ccc(Cl)cc21 | 106 |
| COc1ccc(CNc2nc(N(CCO)CCO)nc3c2ncn3C(C)C)cc1 | 89 |
| Cc1ccc(S(=O)(=O)/C=C/C#N)cc1 | 101 |
| CO[C@H]1C[C@@H]2CC[C@@H](C)[C@@](O)(O2)C(=O)C(=O)N2CCCC[C@H]2C(=O)O[C@H]([C@H](C)C[C@@H]2CC[C@@H](O)[C@H](OC)C2)CC(=O)[C@H](C)/C=C(\C)[C@@H](O)[C@@H](OC)C(=O)[C@H](C)C[C@H](C)/C=C/C=C/C=C/1C | 92 |
| CO[C@H]1[C@@H](OC)C[C@H](C)[C@@H](OC)C2=CC(=O)C=C(NC(=O)/C(C)=C/C=C/[C@H](OC)[C@@H](OC(N)=O)/C(C)=C/[C@@H]1C)C2=O | 97 |
| CC[n+]1c(/C=C/N(C)c2ccccc2)n(-c2ccccc2)c2ccc(-c3nc4ccccc4s3)cc21 | 93 |
| Cc1ccc(NC2=CC(=O)c3sc(C)nc3C2=O)cc1 | 89 |
| Oc1ccc(-c2nc(-c3ccc(F)cc3)c(-c3ccncc3)[nH]2)cc1 | 92 |
| Nc1n[nH]c2nnc(-c3c(-c4ccccc4)nn4ccccc34)cc12 | 93 |
| CCOc1cc2ncnc(Nc3cccc(Br)c3)c2cc1OCC | 91 |
| N#Cc1cnc2cnc(NCc3cccnc3)cc2c1Nc1ccc(F)c(Cl)c1 | -2 |
| CNc1cc2c(Nc3cccc(Br)c3)ncnc2cn1 | 87 |
| Ic1cccc(CSc2nnc(-c3ccncc3)o2)c1 | 75 |
| O=C1NC(=O)/C(=C/c2ccc3c(c2)OC(F)(F)O3)S1 | 94 |
| CC(=O)c1ccc(N2CCOCC2)cc1O | 89 |

| Compound | residual activity [%] |
| --- | --- |
| CO[C@@H]1[C@H](N(C)C(=O)c2ccccc2)C[C@H]2O[C@]1(C)n1c3ccccc3c3c4c(c5c6ccccc6n2c5c31)C(=O)NC4 | 18 |
| CC(C)n1cnc2c(NCc3ccccc3)nc(NCCCO)nc21 | 84 |
| COc1cc2ncnc(Nc3ccc(Oc4ccccc4)cc3)c2cc1OC | 88 |
| O=C(Nc1cccc(Nc2cc(Nc3cccc(C(F)(F)F)c3)ncn2)c1)C1CC1 | 91 |
| COc1ccc(OC)c2c(=S)c3ccccc3[nH]c12 | 92 |
| Cn1nc2c3c(cccc31)C(=O)c1ccccc1-2 | 77 |
| Nc1ccc2ncnc(NCCc3ccc(Oc4ccccc4)cc3)c2c1 | 72 |
| CN(C)c1ccc(/C=C2\C(=O)Nc3ccccc32)cc1 | 101 |
| O=C1Nc2cc(Br)ccc2/C1=C1/Nc2ccccc2/C1=N\O | 15 |
| Nc1nc(Nc2ccc(S(N)(=O)=O)cc2)nn1C(=S)Nc1c(F)cccc1F | 5 |
| N#C/C(=C(\N)Sc1ccc(N)cc1)c1ccccc1C(F)(F)F | 79 |
| COc1cc2ncnc(Nc3ccc(O)c(Br)c3)c2cc1OC | 73 |
| O=C1NC(=O)/C(=C\c2ccc3nccnc3c2)S1 | 65 |
| Cc1nc2cc3nc(-c4cccs4)cnc3cc2n1C | 100 |
| COc1cc2ncnc(N3CCN(C(=O)Nc4ccc(Oc5ccccc5)cc4)CC3)c2cc1OC | 80 |
| Nc1cccc(-c2cc3c(Oc4cccc(O)c4)ncnc3[nH]2)c1 | 75 |
| COc1cccc(-c2cc(=O)c3ccccc3o2)c1N | 92 |
